Measurements published in PubChem BioAssay (EPA / NIEHS).
Activity calls are given as the source filed them. Rule for the calls: active = hit-call score of the fitted dose curve at least 0.9, where 1 is the maximum; inactive = score below 0.9.

How the values were obtained:
[1] = ATG_CRE_CIS: Attagene CIS-FACTORIAL HepG2 Assay for human cAMP Responsive Element (CRE) binding protein 3 (AID 2282926); details: HepG2 CRE cis-reporter, Attagene multiplexed mRNA; actives raise or lower the signal
Outline: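 Transfected HepG2 were treated for 24 hours, then RNA was extracted and reporter cDNA amplified with sequence-specific primers. Labelled fragments were separated by capillary electrophoresis, and the CRE signal was fitted bidirectionally with DMSO as baseline.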

[2] = target: CCAAT/enhancer-binding protein beta (Homo sapiens) (UniProt P17676); test: ATG_C_EBP_CIS: Attagene CIS-FACTORIAL HepG2 Assay for human CCAAT/Enhancer Binding Protein (C/EBP) beta (AID 2282927); details: HepG2 Attagene cis-factorial transcription factor reporter; actives raise or lower the signal
Sequence of CCAAT/enhancer-binding protein beta (Homo sapiens) (P17676 whole entry, looked up): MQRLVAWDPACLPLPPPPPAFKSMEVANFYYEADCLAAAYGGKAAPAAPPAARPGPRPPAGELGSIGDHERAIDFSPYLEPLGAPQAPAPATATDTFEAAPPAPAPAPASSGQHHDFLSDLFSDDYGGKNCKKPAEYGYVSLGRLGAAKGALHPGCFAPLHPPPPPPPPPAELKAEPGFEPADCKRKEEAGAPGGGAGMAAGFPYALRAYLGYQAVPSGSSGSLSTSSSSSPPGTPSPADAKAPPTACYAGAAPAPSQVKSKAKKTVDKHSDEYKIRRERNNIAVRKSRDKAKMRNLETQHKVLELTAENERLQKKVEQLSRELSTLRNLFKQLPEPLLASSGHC
Outline: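 HepG2, transient MRTU transfection, 24 h treatment. RT-PCR plus CE fluorescence; DMSO negative control, bidirectional fit.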

[3] = ATG_AP_1_CIS: Attagene CIS-FACTORIAL HepG2 Assay for human Activator Protein 1 (AP-1) (AID 2282931); details: HepG2 Attagene cis-factorial AP-1 reporter mRNA; actives raise or lower the signal
Outline: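 Endogenous transcription-factor activity in human HepG2 liver cells is read through a cis-promoter reporter transcript, sampled 24 h after dosing. Detection uses RT-PCR with capillary electrophoresis; values come from bidirectional fitting relative to DMSO.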

[4] = ATG_AP_2_CIS: Attagene CIS-FACTORIAL HepG2 Assay for human Activator Protein 2 (AP-2) (AID 2282932); details: HepG2 AP-2 cis-reporter, Attagene transcription factor profiling; actives raise or lower the signal
Outline: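 HepG2 cells transiently transfected with cis-element reporter units and exposed for 24 h. Reporter mRNA measured by RT-PCR, FAM labelling, HpaI digestion and capillary electrophoresis. Changes in either direction fitted relative to DMSO.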

[5] = ATG_BRE_CIS: Attagene CIS-FACTORIAL HepG2 Assay for human Bone Morphogenetic Protein (BMP) Response Element (BRE) (AID 2282933); details: HepG2 BMP response element reporter, Attagene transcription factor profiling; actives raise or lower the signal
Outline: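 Transient MRTU transfection of human HepG2 liver cells; 24 h compound treatment; total RNA isolated, reverse-transcribed, PCR-amplified, 6-FAM labelled, HpaI-cut, capillary electrophoresis. DMSO = negative control/baseline, bidirectional fit.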

[6] = ATG_E_Box_CIS: Attagene CIS-FACTORIAL HepG2 Assay for human Enhancer Box (E-box) (AID 2282936); details: HepG2 E-box cis-reporter transcription, actives raise or lower the signal
Outline: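 HepG2 cells transiently transfected with multiplexed cis-element reporter units, dosed 24 h; reporter mRNA quantified by RT-PCR, 6-FAM labelling, HpaI digestion and capillary electrophoresis. E-box (USF1) signal fitted bidirectionally vs DMSO.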

[7] = ATG_M_61_CIS: Attagene CIS-FACTORIAL HepG2 Assay for M61 Transcription Factor (Internal Marker) (AID 2282937); details: HepG2 Attagene CIS-FACTORIAL M61 internal marker reporter; actives raise or lower the signal
Outline: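 Cells were transfected with reporter units under cis-regulatory promoters, treated with chemicals for 24 h, then lysed for RNA. Reporter transcripts were quantified by RT-PCR and capillary electrophoresis, and activity was fitted bidirectionally against DMSO.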

[8] = ATG_EGR_CIS: Attagene CIS-FACTORIAL HepG2 Assay for human Early Growth Response 1 (EGR1) (AID 2282938); details: HepG2 Attagene CIS-FACTORIAL EGR reporter mRNA; actives raise or lower the signal
Outline: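 Endogenous TF activity in HepG2 liver cells was gauged through cis-promoter reporter constructs transiently transfected. After 24 h dosing, reporter mRNA was quantified by RT-PCR and capillary electrophoresis, and curves fitted in both directions versus DMSO.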

[9] = ATG_Ets_CIS: Attagene CIS-FACTORIAL HepG2 Assay for human Erythroblast Transformation Specific (ETS) (AID 2282941); details: HepG2 ETS cis-reporter transcription, actives raise or lower the signal
Outline: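 After transient cis-reporter transfection, HepG2 cells receive test chemical for 24 h. Reporter mRNA levels, measured by RT-PCR and capillary electrophoresis fluorescence, are analysed bidirectionally relative to the DMSO baseline.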

[10] = ATG_FoxO_CIS: Attagene CIS-FACTORIAL HepG2 Assay for human Forkhead box O (FoxO) (AID 2282943); details: HepG2 Attagene cis-reporter, FoxO element, mRNA; actives raise or lower the signal
Outline: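 Transfected HepG2 reporter cells exposed to test chemical for 24 h; reporter RNA measured by reverse transcription, PCR and fluorescent capillary electrophoresis; curves fitted for increases and decreases against DMSO.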

[11] = ATG_GATA_CIS: Attagene CIS-FACTORIAL HepG2 Assay for human GATA Binding Protein (AID 2282944); details: HepG2 GATA cis-element reporter, Attagene multiplex mRNA; actives raise or lower the signal
Outline: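 Transient MRTU transfection, HepG2, 24 h compound exposure. Total RNA → oligo(dT) RT → PCR → 6-FAM primer extension → HpaI cut → CE. Bidirectional fit vs DMSO.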

[12] = ATG_M_32_CIS: Attagene CIS-FACTORIAL HepG2 Assay for M32 Transcription Factor (Internal Marker) (AID 2282949); details: HepG2 Attagene cis-factorial M32 reporter, mRNA; actives raise or lower the signal;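 note: background control marker of the multiplexed CIS panel rather than a real target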
Outline: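 Fluorescent capillary electrophoresis peaks of HpaI-digested, FAM-labelled RT-PCR reporter products give the signal. Source: transiently transfected human liver HepG2 cells, 24 h after chemical dosing; bidirectional fitting against DMSO.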

[13] = ATG_M_06_CIS: Attagene CIS-FACTORIAL HepG2 Assay for M06 Transcription Factor (Internal Marker) (AID 2282950); details: HepG2 Attagene CIS-FACTORIAL M06 internal marker reporter; actives raise or lower the signal
Outline: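 Read-out is fluorescence of labelled reporter cDNA fragments resolved by capillary electrophoresis after RT-PCR. Cells: HepG2 carrying transfected cis-promoter reporter units, treated 24 h. Gain or loss of signal fitted relative to DMSO.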

[14] = ATG_MRE_CIS: Attagene CIS-FACTORIAL HepG2 Assay for human Metal Responsive Element (MRE) (AID 2282954); details: HepG2 MRE cis-reporter transcription, Attagene multiplex; actives raise or lower the signal
Outline: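 HepG2 cells transiently transfected with cis-element-driven reporter units; mRNA measured 24 h after dosing. Reporter transcripts quantified by RT-PCR, FAM labelling, HpaI digestion and capillary electrophoresis; bidirectional fit versus DMSO.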

[15] = target: Paired box protein Pax-6 (Homo sapiens) (UniProt P26367); test: ATG_Pax6_CIS: Attagene CIS-FACTORIAL HepG2 Assay for human Paired Box 6 (PAX6) (AID 2282956); details: HepG2 CIS-FACTORIAL PAX6 reporter transcription, RNA readout; actives raise or lower the signal
Sequence of Paired box protein Pax-6 (Homo sapiens) (P26367 whole entry, looked up): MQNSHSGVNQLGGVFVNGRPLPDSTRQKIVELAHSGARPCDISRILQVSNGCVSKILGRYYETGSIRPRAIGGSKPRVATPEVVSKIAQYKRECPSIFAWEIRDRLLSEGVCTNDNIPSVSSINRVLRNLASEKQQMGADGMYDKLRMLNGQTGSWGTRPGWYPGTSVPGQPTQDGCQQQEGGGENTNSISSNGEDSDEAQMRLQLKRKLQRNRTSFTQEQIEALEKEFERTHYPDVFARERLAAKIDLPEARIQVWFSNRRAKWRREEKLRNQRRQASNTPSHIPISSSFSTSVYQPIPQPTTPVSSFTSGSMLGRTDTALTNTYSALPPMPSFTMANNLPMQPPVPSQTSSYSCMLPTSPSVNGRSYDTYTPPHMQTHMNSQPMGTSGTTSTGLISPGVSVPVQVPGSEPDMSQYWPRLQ
Outline: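 After twenty-four hours of chemical exposure, transfected HepG2 cells are harvested for RNA. Cis-promoter reporter transcripts are amplified, fluorescently labelled and sized by capillary electrophoresis, with gain and loss of signal scored against DMSO.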

[16] = ATG_PXRE_CIS: Attagene CIS-FACTORIAL HepG2 Assay for human Pregnane X Receptor Element (PXRE) (AID 2282957); details: HepG2 Attagene CIS-FACTORIAL PXRE reporter, mRNA; actives raise or lower the signal
Outline: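 Multiplexed cis-reporter assay in transiently transfected human HepG2 cells; 24 h chemical exposure. Reporter transcripts quantified by RT-PCR with fluorescent labeling and capillary electrophoresis.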

[17] = target: Transcription factor Sp1 (Homo sapiens) (UniProt P08047); test: ATG_Sp1_CIS: Attagene CIS-FACTORIAL HepG2 Assay for human Specificity Protein 1 (Sp1) (AID 2282961); details: HepG2 Sp1 cis-reporter transcription, actives raise or lower the signal
Sequence of Transcription factor Sp1 (Homo sapiens) (P08047 whole entry, looked up): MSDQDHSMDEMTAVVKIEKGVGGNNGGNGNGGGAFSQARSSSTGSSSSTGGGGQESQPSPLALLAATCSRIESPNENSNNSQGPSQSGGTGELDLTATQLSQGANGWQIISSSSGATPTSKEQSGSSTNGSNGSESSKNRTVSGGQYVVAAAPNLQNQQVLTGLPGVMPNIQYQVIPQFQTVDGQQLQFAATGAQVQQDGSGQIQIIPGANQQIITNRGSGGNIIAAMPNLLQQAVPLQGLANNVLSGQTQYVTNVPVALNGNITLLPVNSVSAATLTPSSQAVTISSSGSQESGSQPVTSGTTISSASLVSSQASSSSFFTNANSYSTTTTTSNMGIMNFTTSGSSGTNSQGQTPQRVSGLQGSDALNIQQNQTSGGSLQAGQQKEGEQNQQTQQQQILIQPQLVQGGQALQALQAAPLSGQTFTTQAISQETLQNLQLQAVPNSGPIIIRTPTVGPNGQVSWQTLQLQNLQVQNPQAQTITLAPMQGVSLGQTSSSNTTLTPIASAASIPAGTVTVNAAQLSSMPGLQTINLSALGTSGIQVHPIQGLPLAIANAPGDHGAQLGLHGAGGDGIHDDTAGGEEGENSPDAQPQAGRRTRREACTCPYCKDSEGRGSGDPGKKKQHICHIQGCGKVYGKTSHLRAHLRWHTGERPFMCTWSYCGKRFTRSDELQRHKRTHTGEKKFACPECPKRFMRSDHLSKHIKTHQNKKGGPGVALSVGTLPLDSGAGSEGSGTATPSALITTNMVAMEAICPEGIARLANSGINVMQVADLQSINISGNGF
Outline: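 Endogenous Sp1 activity was gauged in human liver HepG2 cells bearing transfected reporter units under a cis-regulating promoter. After 24 h dosing, reporter mRNA was quantified by RT-PCR with capillary electrophoresis, and activity fitted bidirectionally versus DMSO.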

[18] = ATG_SREBP_CIS: Attagene CIS-FACTORIAL HepG2 Assay for human Sterol Regulatory Element Binding (SREBP) (AID 2282962); details: HepG2 Attagene cis-factorial SREBP reporter, mRNA; actives raise or lower the signal
Outline: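 Twenty-four hours after chemical dosing of transfected HepG2 cultures, reporter RNA was converted to cDNA, amplified, end-labelled with 6-FAM and resolved by capillary electrophoresis. Responses were fitted relative to DMSO.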

[19] = target: Signal transducer and activator of transcription 3 (Homo sapiens) (UniProt P40763); test: ATG_STAT3_CIS: Attagene CIS-FACTORIAL HepG2 Assay for human Signal Transducer and Activator of Transcription 3 (STAT3) (AID 2282963); details: HepG2, Attagene cis-factorial STAT3 reporter transcription; actives raise or lower the signal
Sequence of Signal transducer and activator of transcription 3 (Homo sapiens) (P40763 whole entry, looked up): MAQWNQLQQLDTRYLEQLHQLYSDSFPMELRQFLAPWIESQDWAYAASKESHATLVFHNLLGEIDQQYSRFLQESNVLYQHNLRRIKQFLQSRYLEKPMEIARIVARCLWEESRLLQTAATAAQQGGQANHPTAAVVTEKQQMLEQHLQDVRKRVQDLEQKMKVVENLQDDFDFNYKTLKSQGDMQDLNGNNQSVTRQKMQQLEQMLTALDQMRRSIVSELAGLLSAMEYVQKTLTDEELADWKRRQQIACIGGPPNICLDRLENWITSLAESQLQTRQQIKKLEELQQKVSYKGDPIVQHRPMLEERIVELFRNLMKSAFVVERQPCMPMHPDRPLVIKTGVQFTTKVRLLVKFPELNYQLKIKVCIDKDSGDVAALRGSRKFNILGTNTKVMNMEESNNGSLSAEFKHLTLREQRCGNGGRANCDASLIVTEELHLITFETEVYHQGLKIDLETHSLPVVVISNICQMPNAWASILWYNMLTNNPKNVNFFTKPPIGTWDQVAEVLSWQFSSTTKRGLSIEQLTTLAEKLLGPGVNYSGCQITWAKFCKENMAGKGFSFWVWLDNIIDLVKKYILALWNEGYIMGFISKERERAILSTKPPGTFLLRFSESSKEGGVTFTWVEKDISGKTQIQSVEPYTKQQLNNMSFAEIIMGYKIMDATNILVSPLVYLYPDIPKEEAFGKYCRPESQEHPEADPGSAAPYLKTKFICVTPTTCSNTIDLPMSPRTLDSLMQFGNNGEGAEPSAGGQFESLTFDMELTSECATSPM
Outline: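 HepG2 cells transiently transfected with multiple cis-element-driven reporter units report endogenous transcription factor activity. After 24 h compound exposure, reporter mRNA is measured by RT-PCR, 6-FAM labelling, HpaI digestion and capillary electrophoresis. Fitted bidirectionally versus DMSO.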

[20] = ATG_TAL_CIS: Attagene CIS-FACTORIAL HepG2 Assay for human TAL Basal Promoter (AID 2282966); details: HepG2 Attagene cis-factorial TAL promoter reporter; actives raise or lower the signal;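 note: background control endpoint measuring basal TAL promoter reporter mRNA not a specific factor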
Outline: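 Steps: transfect HepG2 with multiple reporter transcription units; dose 24 h; isolate RNA, reverse-transcribe, PCR-amplify, label with 6-FAM, digest with HpaI; resolve by capillary electrophoresis. Bidirectional fitting against DMSO baseline.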

Measured: AC50

C=C(C)C(=O)OCCCCCC
active: [16] 26.5 µM
inactive: all other assays above

CCCC(=O)OC/C=C(\C)CCC=C(C)C
active: [16] 22.7 µM
inactive: all other assays above

CO[Si](CCCNCCN)(OC)OC
active: [16] 37.3 µM
inactive: all other assays above

CC(C)CC(=O)CC(C)CC(C)C (stereo not given)
active: [16] 29.3 µM
inactive: all other assays above

COC(=O)[C@]1(C)CCC[C@@]2(C)[C@H]1CC=C1C=C(C(C)C)CC[C@@H]12
active: [3] 62.4 µM | [5] 100 µM | [11] 173 µM | [14] 66.1 µM | [16] 3.48 µM | [20] 52.4 µM
inactive: all other assays above

COC(=O)/C=C\C(=O)OC
active: [3] 28.1 µM | [8] 83.1 µM | [9] 100 µM | [16] 6.26 µM | [20] 100 µM
inactive: all other assays above

O=C(Oc1ccccc1)c1ccccc1
inactive: all assays above
